Reference: PubChem BioAssay (Tox21)
Values without a mark were called inactive. A call without a number means that no potency is given here. The source made the active and inactive calls. Calls follow the shape of the dose curve; as a rule, active = well fitted curve in the direction sought with a large enough effect in the repeat runs; inconclusive = weak or mixed curves; inactive = flat fitted curve, though single readings scatter.

Experiment: qHTS assay to test for compound auto fluorescence at 535 nm (green) in HepG2 cell free culture (AID 720686)
Details: Cell-free medium, green autofluorescence 485/535 nm; series mostly up to 91.3 µM
Description: U.S. Tox21 Program National Center for Advancing Translational Sciences [NCATS] NIH Chemical Genomics Center [NCGC] U.S. Environmental Protection Agency [EPA] National Institutes of Environmental Health Sciences [NIEHS] National Toxicology Program [NTP] U.S. Food and Drug Administration [FDA] Tox21 Assay Overview: Compound auto fluorescence often interferes with screening of the compound library against various biological targets and signaling pathways. Some of these compounds may have fluorophoric properties. Such properties may interfere with the assay outputs resulting in false positives and/or negatives. To decrease such complications and ensure the compound activities are relevant in terms of biological response, the Tox21 10K compound library was screened for auto fluorescence. From the fluorophores used as reporter signals in our screening assays, the auto fluorescence equivalencies of compounds against three fluorophores have been evaluated: Triamterene, Fluorescein and Rose Bengal sodium for blue, green and red fluorescence, respectively. The fluorescence intensities were measured using Excitation/Emission wavelengths at 405/460nm, 485/535nm and 540/590nm for blue, green and red labels, respectively. This assay includes the green fluorescence data.
Tox21 Assay Protocol Summary: 5 uL of culture medium (MEM containing 10% FBS) per well was dispensed into black wall/clear bottom 1536-well plates using a Multidrop Combi Dispenser (ThermoFisher Scientific, Waltham, MA). After 23 nL compound or DMSO vehicle was transferred into assay plate by a pintool work station (Kalypsys, San Diego, CA), fluorescence intensities in the assay plates were measured by an Envision (PerkinElmer, Shelton, CT) plate reader using three labels for measuring blue, green and red fluorescence at […] 460, 535 and 590nm respectively.
For `Oc1ccccc1O`, the Potency was “inactive”. For `CC(C)Cn1cnc2c(N)nc3ccccc3c21`, the Potency was “inactive”. For `CCCCNS(=O)(=O)c1ccc(C)cc1`, the Potency was “inactive”. With `O=C1c2ccccc2C(=O)N1SC1CCCCC1` the Potency was “inactive”. Work on `CCCCC(CC)CN1CN(CC(CC)CCCC)CC(C)(N)C1` (stereo not given) yielded a fluorescence, % of fluorescein control of -0.051% [at 18.6 µM]. In the case of `CCCCCCCCCCCCOCCOCCOCCOCCOCCOCCOCCOCCOCCO`, the Potency is reported as “inactive”. For `COc1c(C)c2c(c(O)c1C/C=C(\C)CCC(=O)OCCN1CCOCC1)C(=O)OC2`, the Potency was “inactive”. For `O=C(Oc1ccccc1)Oc1ccccc1`, the Potency was “inactive”. For `O=C(O)c1cc(N=Nc2ccc([N+](=O)[O-])cc2)ccc1O`, the Potency was “inactive”. In the case of `CC(C)(C)NSc1nc2ccccc2s1`, the Potency is reported as “inactive”. For `COc1cc(/C=C/c2ccccc2)oc(=O)c1`, the Potency was “inactive”. `COC(=O)Nc1nc2ccc(C(=O)c3ccccc3)cc2[nH]1` showed a fluorescence, % of fluorescein control of 0.0619% [at 18.6 µM]. `Cc1cc(C(C)(C)C)cc(C)c1CC1=NCCN1` gave a fluorescence, % of fluorescein control of -0.0122% [at 18.6 µM]. With `CC(=O)CC(=O)Nc1ccc(S(=O)(=O)O)cc1` the Potency was “inactive”. With `CCOC(=O)Cn1cccc1-c1nc(-c2ccc(OC)cc2)c(-c2ccc(OC)cc2)s1` the Potency was “inactive”. In the case of `COCCOc1cc2cc(C(=O)NC3CCN(C(C)C)CC3)n(CC(=O)Nc3ccc(Cl)cn3)c2cn1`, the Potency is reported as “inactive”. With `[Cl][Pt-2]([Cl])([Cl])[Cl]` the Potency was “inactive”. For `O=C(O)c1cc(=O)c2ccccc2o1`, the Potency was “inactive”. In the case of `Cc1cc(C(C)(C)C)c(O)c(C)c1Cn1c(=O)n(Cc2c(C)cc(C(C)(C)C)c(O)c2C)c(=O)n(Cc2c(C)cc(C(C)(C)C)c(O)c2C)c1=O`, the Potency is reported as “inactive”. For `O=c1[nH]c(=O)n([C@H]2C[C@H](O)[C@@H](CO)O2)cc1F`, the Potency was “inactive”. For `CCCCCc1ccc(Cl)cc1`, the Potency was “inactive”. In the case of `Cc1cc(-c2ccc(N=Nc3cc(S(=O)(=O)O)c4ccccc4c3N)c(C)c2)ccc1N=Nc1cc(S(=O)(=O)O)c2ccccc2c1N`, the Potency is reported as “inactive”. In the case of `C=CC(C)(CCC=C(C)C)OC=O` (stereo not given), the Potency is reported as “inactive”. In the case of `CCN(CC)c1ccc2c(-c3ccc(S(=O)(=O)O)cc3S(=O)(=O)[O-])c3ccc(=[N+](CC)CC)cc-3oc2c1`, the Potency is reported as “inactive”. For `CC[C@H](C)COC(=O)/C=C/c1ccc(N=Cc2ccc(OC)cc2)cc1`, the Potency was “inactive”. In the case of `O=S(=O)(O)c1ccccc1/C=C/c1ccc(-c2ccc(/C=C/c3ccccc3S(=O)(=O)O)cc2)cc1`, the Potency is reported as “inactive”. With `CCN(CCN)c1cccc(C)c1` the Potency was “inactive”. With `CC(C)(C)c1csc(-c2cc3cc(OCc4ccccc4CC(=O)O)ccc3o2)n1` the Potency was “inactive”. With `Cc1ccc(C(C)C)cc2c(C)ccc1-2` the Potency was “inactive”. With `C[C@H]1NCc2cc(-c3ccc4c(=O)c(C(=O)O)cn(C5CC5)c4c3OC(F)F)ccc21` the Potency was “inactive”. For `CC1(C)CCC[C@]2(C)[C@H]3CC(=O)O[C@]3(C)CC[C@@H]12`, the Potency was “inactive”. For `COc1cc2nc(N3CCN(C(=O)c4ccco4)CC3)nc(N)c2cc1OC`, the Potency was “inactive”. In the case of `CC(CO)Oc1ccccc1` (stereo not given), the Potency is reported as “inactive”. For `c1ccc(C(O[C@@H]2CCCN(CCc3ccc4c(c3)OCO4)C2)c2ccccc2)cc1`, the Potency was “inactive”. With `Nc1ccc(Oc2ccc(Cl)cc2)cc1` the Potency was “inactive”. For `O=C(O)c1cccc(C(F)(F)F)c1`, the Potency was “inactive”. In the case of `COc1ccc2cc1Oc1ccc(cc1)C[C@H]1c3c(cc4c(c3Oc3cc5c(cc3OC)CCN(C)[C@@H]5C2)OCO4)CCN1C`, the Potency is reported as “inactive”. With `C=CCn1c(=O)n(CC=C)c(=O)n(CC=C)c1=O` the Potency was “inactive”. In the case of `C/C=C/C=C/COC(=O)C(C)C`, the Potency is reported as “inactive”. In the case of `CCC(=O)OC(=O)CC`, the Potency is reported as “inactive”.
